# What was measured:
# Assay in all cases: DAPPL (digital affinity profiling via proximity ligation, sequencing); 10 mM Tris-HCl pH 7.5, 50 mM NaCl, 1 mM DTT, 4% glycerol, room temperature, 30 min; GST-TFs on glutathione beads, 16-mer random dsDNA library, 0.1% formaldehyde crosslink after washing; high values mean tight binding
# FLI1 = molecular target: T1, FLI1 (Homo sapiens, UniProt Q01543 1-452); settings: protein: recombinant; tags: N-terminal GST; dsDNA, one strand shown
# T1 sequence: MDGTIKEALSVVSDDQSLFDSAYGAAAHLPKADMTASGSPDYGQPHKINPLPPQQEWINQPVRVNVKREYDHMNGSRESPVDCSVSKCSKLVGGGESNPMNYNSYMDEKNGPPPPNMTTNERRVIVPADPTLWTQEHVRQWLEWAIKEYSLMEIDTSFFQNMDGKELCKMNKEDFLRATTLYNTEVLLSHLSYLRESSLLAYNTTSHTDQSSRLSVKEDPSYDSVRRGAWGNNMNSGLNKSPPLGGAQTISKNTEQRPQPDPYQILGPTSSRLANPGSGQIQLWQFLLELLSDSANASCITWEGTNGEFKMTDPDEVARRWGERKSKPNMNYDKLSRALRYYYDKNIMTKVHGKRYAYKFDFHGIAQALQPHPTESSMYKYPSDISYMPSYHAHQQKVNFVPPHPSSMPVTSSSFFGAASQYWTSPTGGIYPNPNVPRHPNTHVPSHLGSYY
# Summary of the method: (§1)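 Human transcription factors were made in yeast as GST fusions, captured on glutathione beads and barcoded with DNA. With a tag-only sample included, the pool was incubated with 200 nmole of a random double-stranded 16-mer DNA library in Tris/NaCl/DTT/glycerol buffer at room temperature for 30 min, then crosslinked with 0.1% formaldehyde after washing, ligated by proximity, amplified and sequenced. For binding signal, each hexamer's read frequency for a factor is divided by its frequency for the tag-only sample.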
# HSF1 = HSF1 (Homo sapiens, UniProt Q00613 1-529); settings: protein: recombinant; tags: N-terminal GST; chain copies: 3; dsDNA, one strand shown
# Summary of the method: as §1
# ELK1 = molecular target: T2, ELK1 (Homo sapiens, UniProt P19419 1-428); settings: protein: recombinant; tags: N-terminal GST; dsDNA, one strand shown
# T2 sequence: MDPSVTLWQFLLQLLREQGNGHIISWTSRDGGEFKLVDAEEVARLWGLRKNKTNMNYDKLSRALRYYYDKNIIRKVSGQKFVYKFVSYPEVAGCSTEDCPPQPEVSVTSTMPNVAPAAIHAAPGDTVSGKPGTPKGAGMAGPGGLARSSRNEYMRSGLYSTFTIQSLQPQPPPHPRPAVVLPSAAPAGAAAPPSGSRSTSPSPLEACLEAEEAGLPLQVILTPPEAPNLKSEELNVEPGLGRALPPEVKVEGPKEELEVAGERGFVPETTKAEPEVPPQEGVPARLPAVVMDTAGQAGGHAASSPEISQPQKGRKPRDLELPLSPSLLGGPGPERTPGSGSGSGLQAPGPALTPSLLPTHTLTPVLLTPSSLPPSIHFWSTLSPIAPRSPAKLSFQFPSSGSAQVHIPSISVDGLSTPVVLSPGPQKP
# Summary of the method: as §1
# ELF4 = ELF4 (Homo sapiens, UniProt Q99607 1-663); settings: protein: recombinant; tags: N-terminal GST; dsDNA, one strand shown
# Summary of the method: as §1
# ELF3 = molecular target: T3, ELF3 (Homo sapiens, UniProt P78545 1-371); settings: protein: recombinant; tags: N-terminal GST; dsDNA, one strand shown
# T3 sequence: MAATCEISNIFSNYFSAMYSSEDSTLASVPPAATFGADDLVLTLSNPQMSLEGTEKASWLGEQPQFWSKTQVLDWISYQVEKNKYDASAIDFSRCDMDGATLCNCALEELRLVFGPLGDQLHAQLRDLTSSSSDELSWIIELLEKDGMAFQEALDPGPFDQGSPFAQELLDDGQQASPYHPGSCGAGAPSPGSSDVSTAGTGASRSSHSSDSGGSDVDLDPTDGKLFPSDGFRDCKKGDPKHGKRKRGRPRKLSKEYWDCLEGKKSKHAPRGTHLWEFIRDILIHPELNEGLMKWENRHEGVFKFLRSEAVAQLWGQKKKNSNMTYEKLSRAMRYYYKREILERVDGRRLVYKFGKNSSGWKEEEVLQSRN
# Summary of the method: as §1
# ERF = molecular target: T4, ERF (Homo sapiens, UniProt P50548 1-548); settings: protein: recombinant; tags: N-terminal GST; dsDNA, one strand shown
# T4 sequence: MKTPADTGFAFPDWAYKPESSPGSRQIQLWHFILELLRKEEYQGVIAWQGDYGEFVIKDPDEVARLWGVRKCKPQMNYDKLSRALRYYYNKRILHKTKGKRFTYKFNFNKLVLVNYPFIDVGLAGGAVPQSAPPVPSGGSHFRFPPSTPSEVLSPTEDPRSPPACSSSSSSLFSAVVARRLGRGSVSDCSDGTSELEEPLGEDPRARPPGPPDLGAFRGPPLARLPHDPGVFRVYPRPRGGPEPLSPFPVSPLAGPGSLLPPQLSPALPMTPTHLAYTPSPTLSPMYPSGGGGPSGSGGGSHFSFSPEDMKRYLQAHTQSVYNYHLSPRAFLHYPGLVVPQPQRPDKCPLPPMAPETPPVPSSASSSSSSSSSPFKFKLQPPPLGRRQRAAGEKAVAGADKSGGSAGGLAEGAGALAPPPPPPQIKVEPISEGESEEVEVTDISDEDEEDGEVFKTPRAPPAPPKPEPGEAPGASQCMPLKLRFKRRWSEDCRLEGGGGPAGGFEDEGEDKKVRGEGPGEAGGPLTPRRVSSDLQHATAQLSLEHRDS
# Summary of the method: as §1
# ETV7 = molecular target: T5, ETV7 (Homo sapiens, UniProt Q9Y603 1-341); settings: protein: recombinant; tags: N-terminal GST; dsDNA, one strand shown
# T5 sequence: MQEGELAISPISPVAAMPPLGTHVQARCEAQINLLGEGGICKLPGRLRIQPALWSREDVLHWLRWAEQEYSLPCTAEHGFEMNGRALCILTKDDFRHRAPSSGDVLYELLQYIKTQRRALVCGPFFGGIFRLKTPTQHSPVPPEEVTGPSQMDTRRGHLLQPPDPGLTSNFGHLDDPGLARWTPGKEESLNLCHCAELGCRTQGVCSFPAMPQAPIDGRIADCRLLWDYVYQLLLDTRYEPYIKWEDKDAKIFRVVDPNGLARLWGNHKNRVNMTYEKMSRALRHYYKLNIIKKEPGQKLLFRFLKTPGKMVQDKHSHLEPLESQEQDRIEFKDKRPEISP
# Summary of the method: as §1
# ETV3 = molecular target: T6, ETV3 (Homo sapiens, UniProt P41162-2 1-143); settings: protein: recombinant; tags: N-terminal GST; dsDNA, one strand shown
# T6 sequence: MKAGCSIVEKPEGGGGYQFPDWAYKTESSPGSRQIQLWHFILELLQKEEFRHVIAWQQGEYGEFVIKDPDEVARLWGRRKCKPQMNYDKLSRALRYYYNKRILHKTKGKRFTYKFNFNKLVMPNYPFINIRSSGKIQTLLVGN
# Summary of the method: as §1
# ETV6 = ETV6 (Homo sapiens, UniProt P41212 1-452); settings: protein: recombinant; tags: N-terminal GST; dsDNA, one strand shown
# Summary of the method: as §1
# HSF1, sequence (Q00613 whole entry): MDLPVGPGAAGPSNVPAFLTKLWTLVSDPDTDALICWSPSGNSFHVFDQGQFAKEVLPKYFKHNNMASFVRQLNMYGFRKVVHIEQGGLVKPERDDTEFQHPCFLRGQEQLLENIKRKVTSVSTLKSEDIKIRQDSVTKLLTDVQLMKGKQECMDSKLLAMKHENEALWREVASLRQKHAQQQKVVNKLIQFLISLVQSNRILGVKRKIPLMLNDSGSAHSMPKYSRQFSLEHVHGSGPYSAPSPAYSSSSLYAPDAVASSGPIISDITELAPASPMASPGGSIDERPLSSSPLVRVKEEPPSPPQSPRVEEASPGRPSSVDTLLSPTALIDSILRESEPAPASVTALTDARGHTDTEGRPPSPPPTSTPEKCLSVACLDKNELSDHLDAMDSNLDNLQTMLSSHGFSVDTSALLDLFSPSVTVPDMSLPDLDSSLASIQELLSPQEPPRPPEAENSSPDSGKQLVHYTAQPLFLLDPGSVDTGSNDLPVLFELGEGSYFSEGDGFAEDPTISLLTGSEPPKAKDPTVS
# ELF4, sequence (Q99607 whole entry): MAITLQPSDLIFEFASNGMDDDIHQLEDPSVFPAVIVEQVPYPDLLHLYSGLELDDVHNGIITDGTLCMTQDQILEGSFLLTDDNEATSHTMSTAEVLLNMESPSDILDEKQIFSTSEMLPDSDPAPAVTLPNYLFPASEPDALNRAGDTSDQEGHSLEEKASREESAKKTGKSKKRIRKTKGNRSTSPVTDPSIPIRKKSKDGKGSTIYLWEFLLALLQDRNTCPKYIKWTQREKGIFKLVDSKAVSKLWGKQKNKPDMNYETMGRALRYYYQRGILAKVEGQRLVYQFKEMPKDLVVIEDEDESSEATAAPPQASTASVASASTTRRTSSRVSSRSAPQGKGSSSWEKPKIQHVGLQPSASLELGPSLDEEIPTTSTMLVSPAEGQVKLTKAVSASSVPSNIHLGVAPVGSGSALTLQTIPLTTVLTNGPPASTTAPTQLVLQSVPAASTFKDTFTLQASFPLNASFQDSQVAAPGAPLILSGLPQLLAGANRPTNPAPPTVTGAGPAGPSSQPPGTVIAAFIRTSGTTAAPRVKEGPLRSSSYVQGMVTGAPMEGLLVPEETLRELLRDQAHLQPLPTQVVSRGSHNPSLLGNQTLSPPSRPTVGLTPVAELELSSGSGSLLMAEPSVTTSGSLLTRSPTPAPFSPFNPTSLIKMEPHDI
# ETV6, sequence (P41212 whole entry): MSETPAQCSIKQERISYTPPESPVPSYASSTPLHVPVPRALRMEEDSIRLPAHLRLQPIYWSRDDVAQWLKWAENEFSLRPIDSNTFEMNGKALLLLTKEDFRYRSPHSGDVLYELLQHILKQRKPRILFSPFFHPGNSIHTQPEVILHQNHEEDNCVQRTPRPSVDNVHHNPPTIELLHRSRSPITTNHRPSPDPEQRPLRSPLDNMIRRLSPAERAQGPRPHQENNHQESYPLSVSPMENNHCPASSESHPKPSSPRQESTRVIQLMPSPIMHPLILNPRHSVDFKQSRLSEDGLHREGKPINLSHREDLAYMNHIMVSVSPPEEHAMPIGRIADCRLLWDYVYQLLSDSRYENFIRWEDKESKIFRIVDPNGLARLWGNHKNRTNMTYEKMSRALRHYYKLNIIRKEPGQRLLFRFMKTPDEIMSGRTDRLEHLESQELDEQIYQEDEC
Sequence,binding signal (FLI1),binding signal (HSF1),binding signal (ELK1),binding signal (ELF4),binding signal (ELF3),binding signal (ERF),binding signal (ETV7),binding signal (ETV3),binding signal (ETV6)
TAAGTC,"1 fold enrichment (6-mer frequency, TF over GST control)","1.21 fold enrichment (6-mer frequency, TF over GST control)",–,–,–,–,–,–,–
AGAAAC,"1.04 fold enrichment (6-mer frequency, TF over GST control)","1.78 fold enrichment (6-mer frequency, TF over GST control)","1.02 fold enrichment (6-mer frequency, TF over GST control)","1.01 fold enrichment (6-mer frequency, TF over GST control)","1.02 fold enrichment (6-mer frequency, TF over GST control)","1.05 fold enrichment (6-mer frequency, TF over GST control)","1.16 fold enrichment (6-mer frequency, TF over GST control)","1.01 fold enrichment (6-mer frequency, TF over GST control)","1.03 fold enrichment (6-mer frequency, TF over GST control)"

# — article PMC7862700, “An all-to-all approach to the identification of sequence-specific readers for epigenetic DNA modifications on cytosine”
